# Data published in PubChem BioAssay.
# Experiments:
# [1] = system: Human papillomavirus type 1a protein E7 (residues 44-93); assay: small molecules binding HPV E7 44-93 – biochemical, small-molecule microarray, residues 44-93, 635 nm fluorescence, primary screen (AID 1108); conditions: fluorescence 635 nm, higher = more signal;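 further: E7 fragment applied at 1 µg/mL in TBST for 1 h at 4 C; score combines spot fluorescence with its signal to noise ratio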
# [2] = hepatitis C replication reporter changes, two-sided – Huh7 cells, luciferase reporter, HCV replication inhibitor project, primary screen (AID 1109); conditions: Huh7 HCV replicon luciferase reporter, 48 h; higher = more signal;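 further: huh7 hepatoma cells harbouring a luciferase neomycin HCV replicon reporter; luciferase luminescence as measure of HCV replicon replication; test concentration not given here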
# [3] = molecular target: Left-right determination factor 2 (Homo sapiens) (UniProt O00292); assay: small molecules binding LEFTY2 protein – biochemical, small-molecule microarray, 635 nm fluorescence scan, primary screen (AID 1110); conditions: higher = more signal
# Chain of Left-right determination factor 2 (Homo sapiens) (O00292 whole entry, looked up): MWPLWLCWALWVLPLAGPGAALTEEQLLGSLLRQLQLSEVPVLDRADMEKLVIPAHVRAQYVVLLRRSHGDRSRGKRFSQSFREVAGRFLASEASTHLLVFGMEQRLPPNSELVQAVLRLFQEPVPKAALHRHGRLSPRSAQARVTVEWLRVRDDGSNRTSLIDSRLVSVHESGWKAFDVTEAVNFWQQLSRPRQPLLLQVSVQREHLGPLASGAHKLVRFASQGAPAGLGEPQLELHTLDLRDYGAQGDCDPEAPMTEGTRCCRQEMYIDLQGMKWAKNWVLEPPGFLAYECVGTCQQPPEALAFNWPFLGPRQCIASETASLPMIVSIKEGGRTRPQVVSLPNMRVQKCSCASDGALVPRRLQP
# [4] = molecular target: Calmodulin-1 (Homo sapiens) (UniProt P0DP23); assay: small molecules binding calmodulin-1 with EGTA – biochemical, small-molecule microarray, Cy5-labelled CALM1, profiling panel (AID 1111); conditions: Cy5-CALM1 binding fluorescence, higher = more signal;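 further: labelled calmodulin applied in Tris saline Tween buffer holding calcium plus EGTA and DTT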
# [5] = molecular target: Calmodulin-1 (Homo sapiens) (UniProt P0DP23); assay: small molecules binding Ca-loaded calmodulin-1 – biochemical, small-molecule microarray, Cy5-labelled CALM1, plus calcium, artefact control for SMM control-protein annotation, profiling panel (AID 1112); conditions: Cy5-CALM1 binding fluorescence, higher = more signal;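 further: score merges spot fluorescence with signal to noise from triplicate slides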
# [6] = probe aWnt5a binding to arrayed compounds – biochemical, biotinylated probe, 635/667 nm fluorescence, primary screen (AID 1113); conditions: small-molecule microarray, higher = more signal;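 further: score merges 667 nm fluorescence intensity with signal-to-noise per printed feature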
# [7] = probe aShh binding to arrayed compounds – biochemical, biotinylated probe, 635/667 nm fluorescence, primary screen (AID 1114); conditions: small-molecule microarray, higher = more signal;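 further: probe is biotin-labelled aShh protein from a stem cell growth factor screen; measures binding of labelled protein to compounds printed on the slide; score merges feature fluorescence at 667 nm with signal-to-noise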
# [8] = probe aNog binding to arrayed compounds – biochemical, biotinylated probe, 635/667 nm fluorescence, primary screen (AID 1115); conditions: small-molecule microarray, higher = more signal;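 further: probe is biotinylated aNog protein used at 0.15 µg/mL for 1 h at 4 C; z-score combines 667 nm fluorescence of each spot with its signal to noise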
# [9] = molecular target: Torsin-1A-interacting protein 1 (Homo sapiens) (UniProt Q5JTV8); assay: compound microarray binding of lysate hLAP1 – cell lysate, small-molecule microarray, COS7 lysate, 635/667 nm fluorescence, primary screen (AID 1116); conditions: 635 nm fluorescence, higher = more signal
# Chain of Torsin-1A-interacting protein 1 (Homo sapiens) (Q5JTV8 whole entry, looked up): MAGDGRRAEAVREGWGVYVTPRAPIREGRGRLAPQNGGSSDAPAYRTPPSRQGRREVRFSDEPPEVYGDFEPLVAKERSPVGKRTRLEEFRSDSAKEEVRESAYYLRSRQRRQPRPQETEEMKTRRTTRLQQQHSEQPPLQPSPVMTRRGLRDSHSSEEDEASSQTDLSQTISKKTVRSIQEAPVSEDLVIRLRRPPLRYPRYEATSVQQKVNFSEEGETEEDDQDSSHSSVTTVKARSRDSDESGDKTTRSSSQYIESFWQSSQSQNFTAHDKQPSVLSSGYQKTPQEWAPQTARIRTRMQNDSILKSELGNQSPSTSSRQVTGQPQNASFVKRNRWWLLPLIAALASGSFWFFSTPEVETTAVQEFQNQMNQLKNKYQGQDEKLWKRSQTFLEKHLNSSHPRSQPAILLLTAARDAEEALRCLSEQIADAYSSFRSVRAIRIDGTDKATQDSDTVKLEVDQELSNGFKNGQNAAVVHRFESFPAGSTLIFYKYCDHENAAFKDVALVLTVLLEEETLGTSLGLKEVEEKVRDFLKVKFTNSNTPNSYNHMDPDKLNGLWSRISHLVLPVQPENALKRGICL
# [10] = molecular target: Alpha-bungarotoxin (Bungarus multicinctus) (UniProt P60615); assay: compounds binding labelled alpha-BTX control protein – biochemical, small-molecule microarray, Alexa647 label, 635/667 nm fluorescence, artefact control for SMM control protein annotation, profiling panel (AID 1117); conditions: alpha-BTX-A647 binding fluorescence, higher = more signal
# Chain of Alpha-bungarotoxin (Bungarus multicinctus) (P60615 whole entry, looked up): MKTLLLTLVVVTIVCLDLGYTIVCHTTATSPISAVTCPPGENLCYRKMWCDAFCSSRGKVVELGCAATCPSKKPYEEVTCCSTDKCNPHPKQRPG
SMILES,composite z-score [1],z-score [2],composite z-score [3],composite z-score [4],composite z-score [5],composite z-score [6],composite z-score [7],composite z-score [8],composite z-score [9],composite z-score [10]
CCCCN1CC=CC23O[C@@H]4/C=C\CCCOC(=O)C4[C@H]2C(=O)N(C(CO)C(C)C)[C@@H]3C1=O (stereo not given in full),-0.0052,-0.134,0.272,-0.11,-0.0085,-0.0482,0.0469,-0.51,0.0974,-0.838
CN(C)CCCC[C@@H]1NC(=O)[C@H]2C[C@@H](C(=O)O)[C@@H](c3ccc(O)cc3)N2C1=O,1.55,-0.0575,1.62,2.44,1.23,0.866,1.5,3,4.54,3.2
CC(C)C(=C=CC[C@H](O)c1ccccc1OCCO)C[C@H](O)c1cc(Cl)cc(Cl)c1O,1.46,-1.99,0.0124,0.195,0.271,-0.106,0.0048,0.158,0.962,0.919
C=C(/C(=C/C[C@@H](OC(C)=O)c1cccc(OCCO)c1)c1cnc2ccccc2c1)C(C)C,0.858,-1.96,0.54,-0.24,-0.51,-0.0045,-0.0709,-0.326,1.02,1.3
CCOC(=O)C[C@H]1[C@H](OC(=O)c2ccccc2-c2ccccc2)[C@@H](NC(=O)C2CCCCC2)c2cc(OCCCO)ccc2N1C(=O)c1ccc2ccccc2n1,1.31,-1.71,0.358,0.236,-0.24,-0.0087,0.0611,0.0707,-0.0006,0.026
C[N+](C)(C)CCCC[C@@H]1NC(=O)[C@H]2C[C@@H](C(=O)NCCCCCNC(=O)CS)[C@@H](c3cccc(OCCO)c3)N2C1=O,-0.0364,-0.709,-0.259,-0.0728,0.297,-0.103,-0.0626,-0.234,0.707,-0.307
CN(C)CCCC[C@@H]1NC(=O)[C@@H]2C[C@H](C(=O)NCCCCCCNC(=O)CS)[C@H](c3ccc(O)cc3)N2C1=O,1.16,0.278,1.24,-0.383,-0.199,-0.275,-0.124,-0.0174,0.464,0.136
O=C1C2C=CC(C(O)C3CCCCC3)N(n3cnnc3)C2C(=O)N1Cc1ccccc1 (stereo not given),1.45,-0.911,-0.0665,0.879,-0.195,0.0914,-0.0064,1.07,0.598,0.496
OCCCC1=CC(c2ccc(CN3CCCC3)cc2)N(Cc2cccc(OC(F)(F)F)c2)CC1 (stereo not given),-0.526,-4.72,-0.103,-0.197,0.769,-0.096,-0.0769,-0.0898,0.779,-0.371
CCN(CC)c1ccc(N2CC=CC34O[C@@H]5C=CCCOC(=O)C5[C@H]3C(=O)N(C(C)CO)[C@@H]4C2=O)cc1 (stereo not given in full),0.274,-1.19,-0.331,-0.521,-1.08,-0.0758,0.194,0.156,0.391,-0.973
CCCCCCc1nc(Cc2cc(OC)c(OC)c(OC)c2)cc2c1[Si](C(C)C)(C(C)C)O[C@H]2c1ccccc1,0.192,-2.41,0.851,-0.0875,-0.593,-0.124,0.235,0.0646,-0.142,0.889
COc1ccc([Si](C)(C)[C@H]2[C@H](CC(=O)N3Cc4ccccc4C[C@H]3CO)O[C@@]3(C(=O)N(c4ccccc4)c4ccccc43)[C@@H]2C)cc1,1.35,-3.46,0.949,0.392,-0.987,0.127,-0.0119,-0.542,1.7,1.69
C=C(C)[C@@H]1CC=C(C(O)C2C=CC3C(=O)N(c4ccccc4)C(=O)C3N2Nc2ccc([N+](=O)[O-])cc2)CC1 (stereo not given in full),1.46,-0.315,1.26,-0.0515,0.261,-0.0222,-0.0119,1.24,-0.151,0.839
CN(C)CCCNC(=O)[C@@]1(C)c2ccccc2C(=O)N(Cc2ccc(OC(F)(F)F)cc2)[C@H]1c1ccc(CO)cc1,0.0228,-2.26,-1.01,-0.415,0.522,-0.115,-0.0978,0.738,1.76,1.5
C[C@]1(C(=O)O)c2ccccc2C(=O)N(Cc2cc(F)cc(C(F)(F)F)c2)[C@H]1c1ccc(CO)cc1,0.156,0.475,0.324,-0.16,-0.348,0.0044,-0.0035,-0.0446,-0.0131,-0.408
COC(=O)C(CC#Cc1ccc2c(c1)[C@]1(C(=O)N2)[C@H](C(=O)NC[C@H](O)c2ccccc2)[C@H]2C(=O)O[C@H](c3ccccc3)[C@H](c3ccccc3)N2[C@@H]1c1ccccc1OCCO)C(=O)OC,1.45,-1.92,0.441,0.413,-0.0643,-0.1,-0.167,0.149,1.67,1.61
COc1cc(CO)cc(I)c1O[C@H]1C=C(C(=O)NCCO)C[C@@H]2O[C@H]12,1.4,-1.32,0.873,3.38,1.48,0.055,-0.352,-0.646,1.94,2.81
COC(=O)[C@H](Cc1ccc(O)cc1)N[C@@H](/C=C/C1CC1)[C@H](O)Cc1ccccc1,-0.367,-1.06,-0.0158,-0.851,-0.929,-0.15,-0.214,-0.321,0.108,-0.22

SMILES,composite z-score [1],z-score [2],composite z-score [3],composite z-score [4],composite z-score [5],composite z-score [6],composite z-score [7],composite z-score [8],composite z-score [9],composite z-score [10]
NC(=O)N1C(=O)C2C(C1=O)C1C=C(CCCO)C2C(C2CC2)N1Cc1sc2ccccc2c1Cl (stereo not given),0.173,-1.63,0.138,1.42,0.459,-0.0685,0.138,0.654,1.19,1.67
COc1ccc(C(=O)Nc2cccc(CN3C(=O)[C@@]4(O[C@@H](CC(=O)N5CCC[C@H]5CO)[C@H]([Si](C)(C)c5ccc(OC)cc5)[C@H]4C)c4ccccc43)c2)cc1,0.843,-3.13,0.801,1.26,0.78,-0.0643,-0.142,-0.138,1.72,2.08
C=C(CCCC)/C(=C/C[C@H](OC(=O)c1ccncc1)c1ccccc1OCCO)c1cc(C(=O)OC)ccc1OC,1.22,-2.89,-0.015,-0.0646,-0.636,-0.0331,0.0684,-0.305,0.869,-0.056
COc1ccc([Si](C)(C)[C@H]2[C@H](CCO)O[C@@]3(C(=O)N(Cc4cccc(N5C(=O)c6ccccc6Oc6ccccc65)c4)c4ccccc43)[C@@H]2C)cc1,0.72,-4.89,-0.296,0.29,0.53,-0.091,-0.262,-0.0816,0.449,0.71
COc1ccc([Si](C)(C)[C@H]2[C@H](CC(=O)N3Cc4ccccc4C[C@H]3CO)O[C@@]3(C(=O)N(C)c4ccccc43)[C@@H]2C)cc1,1.42,-4.34,0.77,0.125,-1.29,-0.124,-0.0146,-0.299,0.712,2.48
CN(C)CCCCNC(=O)[C@H]1C[C@H]2C(=O)N3CCC[C@H]3C(=O)N2[C@H]1c1cccc(OCCO)c1,1.4,-0.0955,-0.35,0.915,0.836,-0.144,0.134,1.14,0.495,1.43
O=C1N(Cc2ccccc2)c2ccccc2C[C@@]12COC(c1ccc(OCCCO)cc1)=N2,1.24,-1.08,-0.56,0.993,0.749,0.02,0.0018,1.39,1.58,0.802
CCOC(=O)C[C@H]1[C@H](OC(=O)c2cc3ccccc3oc2=O)[C@@H](NC(=O)CC(C)C)c2cc(OCCCO)ccc2N1C(=O)Cc1ccc(OC)cc1,0.653,-0.0665,0.455,-0.0388,-0.61,-0.16,-0.206,-0.238,0.571,-0.472
CC=CC(O)C1C=CC2C(=O)NC(=O)C2N1Nc1ccc(Cl)cc1Cl (stereo not given),0.342,-0.0813,0.483,0.498,0.0224,-0.0194,0.199,0.353,0.685,0.64
O=C1[C@@H]2[C@@H](CC(COc3ccccc3)=C([C@H](O)CCc3ccccc3)[C@@H]2CO)C(=O)N1Cc1ccccc1,0.778,-2.21,0.399,0.615,-0.346,-0.1,-0.0553,-0.172,0.47,0.495
CCOc1cc(C(O)C2C=CC3C(=O)N(c4ccccc4)C(=O)C3N2Nc2ccccc2F)ccc1O (stereo not given),0.357,-0.299,-0.325,0.182,0.479,0.302,0.536,1.71,-0.321,0.762
CN1C(=O)C2C=CC(C(O)c3ccc(-c4ccccc4)s3)N(NC(=O)OC(C)(C)C)C2C1=O (stereo not given),0.399,-0.204,0.285,2.28,0.902,0.055,-0.279,1.38,1.52,1.62
COC(=O)C1(Cc2ccccc2)C=C2C(=C(C)C(=O)C2C)CN1 (stereo not given),-0.706,0.0597,-0.479,1.92,0.536,-0.0644,-0.0035,1.68,1.8,0.242
CC(C)[Si](C#CCCc1ccccc1)(O[C@H](c1ccccc1)c1cn(Cc2ccccc2)nn1)C(C)C,1.32,-1.53,0.345,0.138,-0.662,-0.0239,-0.338,-0.0827,0.427,0.544
CCCC=C(CCC)[C@@H](NC(=O)OCC(C)C)c1ccc(C(=O)OC)cc1,0.903,-1.02,0.66,0.059,-0.307,-0.217,-0.138,-0.0496,0.0246,-0.376
COCCOC(=O)N1C(=O)[C@@]2(c3ccccc31)[C@H](C(=O)N1CCN(c3ncccn3)CC1)[C@H]1C(=O)O[C@H](c3ccccc3)[C@H](c3ccccc3)N1[C@@H]2c1ccccc1OCCO,1.35,-1.79,0.687,0.902,0.369,-0.0462,0.704,0.26,0.405,0.749
C=CC[C@@]1(C(=O)OC)N=C(c2ccc(OCCCO)cc2)O[C@@H]1c1ccccc1N=[N+]=[N-],1.48,-0.992,0.684,0.17,-0.483,0.0433,0.313,0.604,1.66,1.43
